A number with no mark means an inactive call. Results filed as inconclusive are left out. Entries that show only a call come without a potency. The source made the active and inactive calls. Unless noted, the call rests on the fitted dose curve; in most records, active means well fitted curve in the direction sought with a large enough effect; inconclusive means small, poorly fitted or top-dose-only effect, or another doubt; inactive means no such curve, though single readings can be large; an effect the other way counts as inactive or inconclusive.
Legend:
[1] = target: Beta-2 adrenergic receptor (Homo sapiens) (UniProt P07550); assay: qHTS validation assay of beta-arrestin-biased ligands of beta2-adrenergic receptor (AID 485366)
How it was run: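 Tango cells expressing recombinant beta2-AR and beta-arrestin with tTA-driven luciferase, in DMEM with 1% FBS. Compounds were titrated up to 46 microM for 18 hr at 37 degrees C. Luminescence was read 15 min after substrate; curves were fitted and class-assigned.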

[2] = target: Thioredoxin reductase 1, cytoplasmic (Rattus norvegicus) (UniProt O89049); assay: qHTS Assay for Substrates of Mammalian Selenoprotein Thioredoxin Reductase 1 (TrxR1) (AID 488772);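 further: NADPH fluorescence in the first read after selenite addition and not the 8 min delta; series mostly up to about 57 µM; a drop in NADPH fluorescence below the no-compound background marks a TrxR1 substrate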
How it was run: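 Quantitative HTS in Tris-HCl buffer at pH 7.5 with EDTA and Tween-20, using rat TrxR1, 400 uM NADPH and 400 uM selenite (final). A fall in initial NADPH fluorescence relative to background marked substrate behaviour.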

[3] = target: Thioredoxin reductase 1, cytoplasmic (Rattus norvegicus) (UniProt O89049); assay: qHTS Assay for Inhibitors of Mammalian Selenoprotein Thioredoxin Reductase 1 (TrxR1) (AID 488773); settings: Potency: inhibition;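 further: drop in NADPH fluorescence over an 8 min run after selenite addition; series mostly up to about 57 µM; nearly all actives have a fitted effect of over 40% in size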
How it was run: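 Steps: enzyme (90 nM) plus NADPH (400 uM final), 5 min at ~22 deg C; compound added, 15 min; selenite (400 uM final) added; fluorescence followed for 8 min. Concentration-response curves derived from the normalized delta values.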

[4] = target: Flap endonuclease 1 (Homo sapiens) (UniProt P39748); assay: qHTS Validation Assay for the Inhibitors of Human Flap endonuclease 1 (FEN1) (AID 488816)
How it was run: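 FEN1, dispensed as a 10 nM reagent, was preincubated with pin-transferred compounds for 15 min at room temperature before substrate was added (50 nM final). Plates were read at 0 and 15 min, and a four-parameter Hill equation was fitted to the concentration-response data.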

[5] = target: M-phase phosphoprotein 8 (Homo sapiens) (UniProt Q99549); assay: qHTS Validation Assay for Inhibitors for MPP8 Chromodomain Interactions with Methylated Histone Tails (AID 488949); further: nearly all actives have a fitted effect of over 55% in size; further: potency means the concentration at half of the fitted maximal effect
How it was run: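 MPP8 (50 nM) was preincubated with biotinylated H3(1-18)K9me3 peptide (50 nM) in PBS pH 7.4, 0.01% Tween-20 for 30 min at room temperature, then with compounds for 30 min; binding was detected by AlphaScreen.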

[6] = target: Chromobox protein homolog 1 (Homo sapiens) (UniProt P83916); assay: qHTS Validation Assay for Inhibitors of HP1-beta Chromodomain Interactions with Methylated Histone Tails (AID 488953);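 further: loss of AlphaScreen luminescence from HP1-beta binding biotinylated H3K9me3 peptide; series mostly up to about 110 µM; nearly all actives have a fitted effect of over 50% in size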
How it was run: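 Measured as loss of AlphaScreen luminescence from streptavidin donor and nickel acceptor beads (10 ug/mL final) bridging HP1-beta and biotin-H3(1-18)K9me3, each 50 nM. Compounds met the preassembled complex for 30 min at RT.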

[7] = target: Methanococcus maripaludis chaperonin (MmCpn) (UniProt Q6LX38); assay: High-Throughput Screening for Modulators of Cytosolic Chaperonin Activity: MmCpn Primary Screen (AID 488978);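 further: 50 nM MmCpn enzyme hydrolysing 30 µM ATP at 37 °C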
How it was run: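 MmCpn (50 nM final) was preincubated with compound 5 min at RT, then 30 uM ATP (final) was added and the reaction ran 10 min at 37C. ADP produced was detected by Transcreener HTRF (ex 320 nm; em 590/665 nm).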

[8] = target: Thyrotropin receptor (Homo sapiens) (UniProt P16473); assay: qHTS Assay for Antagonists of the Thyroid Stimulating Hormone Receptor (AID 488980); further: series mostly up to about 58 µM
How it was run: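 HEK293 cells transfected with human TSHR, suspended in HEPES-buffered HBSS with 70 uM RO 20-1724, were treated with compounds plus TSH at EC80 (4 nM final). cAMP was measured by competitive HTRF (cryptate anti-cAMP antibody, cAMP-d2 acceptor).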

[9] = target: D(1A) dopamine receptor (Homo sapiens) (UniProt P21728); assay: HTS Assay for Allosteric Agonists of the Human D1 Dopamine Receptor: Primary Screen for Agonists (AID 488981)
How it was run: (§1)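 Tetracycline-induced HEK293 T-REx cells force-coupled to calcium signalling were incubated overnight at 30 C and dye-loaded at room temperature. Calcium flux over 180 s after compound addition flagged agonists; a further 180 s read after EC20 dopamine flagged potentiators.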

[10] = target: D(1A) dopamine receptor (Homo sapiens) (UniProt P21728); assay: HTS Assay for Allosteric Agonists of the Human D1 Dopamine Receptor: Primary Screen for Potentiators (AID 488982); further: potency means the concentration at half of the fitted maximal effect
How it was run: as §1

[11] = target: D(1A) dopamine receptor (Homo sapiens) (UniProt P21728); assay: HTS Assay for Allosteric Agonists of the Human D1 Dopamine Receptor: Primary Screen for Antagonists (AID 488983);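 further: calcium flux response to an EC80 dopamine challenge measured with no-wash dye; nearly all actives have a fitted effect of over 65% in size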; further: potency means the concentration at half of the fitted maximal effect
How it was run: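 Screening of inducible HEK293 T-REx D1 cells: compound first, EC80 dopamine 180 s later, each phase read kinetically for calcium over 180 s.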

[12] = Validation screen for small molecules that induce genotoxicity in human embryonic kidney (HEK293T) cells expressing luciferase-tagged ELG1 (AID 493106)
How it was run: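 Reporter-gene quantitative HTS in HEK293T cells carrying luciferase-tagged ELG1, whose level climbs under genotoxic stress. Compound exposure lasts 16 hr at 37 °C before luciferase detection.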

[13] = target: Thyrotropin-releasing hormone receptor (Homo sapiens) (UniProt P34981); assay: qHTS for Small Molecule Agonists and Allosteric Enhancers of Human TRH Receptor: Validation Screen for Agonists (AID 493127;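 active means calcium activation more than 3 SD above the typical response in the agonist read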;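 further: intracellular calcium rise by fluo-8 fluorescence before TRH EC20 addition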); settings: TRH receptor agonist cell assay; at 2 µM; active compounds read high
How it was run: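 Gq-coupled calcium mobilization in TRHR cells after compound addition, monitored kinetically with fluo-8 dye on an FDSS reader.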

[14] = Quantitative high throughput screen for delayed death inhibitors of the malarial parasite plastid, 48 hour incubation (AID 488752); further: nearly all actives have a fitted effect of over 65% in size; further: potency means the concentration at half of the fitted maximal effect
How it was run: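 One parasite generation (48 h, 37 C, 5% CO2) of luciferase-reporter P. falciparum in erythrocytes is run with test compound; decreased luminescence indicates inhibited growth.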

[15] = target: Transient receptor potential cation channel subfamily V member 1 (Homo sapiens) (UniProt Q8NER1); assay: HTS Assay for Compounds that Act as Enhancers of the Vanilloid Receptor 1 (AID 488979)
How it was run: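 TRPV1-expressing cells loaded with Fluo-8 calcium dye; compounds added and calcium influx read kinetically for 3 min (agonist phase), then capsaicin at EC20 added and read 2 min more for enhancement. Fluorescence ex 480/em 520 nm.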

[16] = target: ATPase family AAA domain-containing protein 5 (Homo sapiens) (UniProt Q96QE3); assay: Validation screen for small molecules that inhibit ELG1-dependent DNA repair in human embryonic kidney (HEK293T) cells expressing luciferase-tagged ELG1 (AID 493107);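 further: cells co-treated with the DNA-damaging agent 5-fluorouridine alongside compound; series mostly up to about 46 µM; inhibitors lower the ELG1-luciferase luminescence signal; nearly all actives have a fitted effect of over 70% in size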
How it was run: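 Quantitative HTS in HEK293T cells carrying luciferase-tagged ELG1, stimulated with 5-fluorouridine alongside compound for 16 hr. Loss of luciferase signal marks inhibition of ELG1 response.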

[17] = Quantitative high throughput screen for delayed death inhibitors of the malarial parasite plastid, 96 hour incubation (AID 488745); further: nearly all actives have a fitted effect of over 70% in size; further: potency means the concentration at half of the fitted maximal effect
How it was run: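 Growth of reporter-bearing P. falciparum in red cells is measured after 96 h with compound, covering two erythrocytic cycles. Luminescence from the integrated luciferase serves as the growth signal.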

[18] = target: ATP-dependent 6-phosphofructokinase (Trypanosoma brucei brucei) (UniProt O15648); assay: qHTS Assay to Find Inhibitors of T. brucei phosphofructokinase: hit validation (AID 492961);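 further: luminescence reports ADP formed as PFK phosphorylates fructose-6-phosphate with ATP; series mostly up to about 51 µM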
How it was run: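 PFK 1.25 nM, F6P 0.5 mM, ATP 0.1 mM, MgCl2 5 mM, 0.1 M TEA pH 8.0, Tween20 0.01%, BSA 0.1%; 45 min RT. ADP-Glo two-step detection, luminescence. qHTS titration; curve fitting with curve-class categorization.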

Chain of Chromobox protein homolog 1 (Homo sapiens) (P83916 whole entry, looked up): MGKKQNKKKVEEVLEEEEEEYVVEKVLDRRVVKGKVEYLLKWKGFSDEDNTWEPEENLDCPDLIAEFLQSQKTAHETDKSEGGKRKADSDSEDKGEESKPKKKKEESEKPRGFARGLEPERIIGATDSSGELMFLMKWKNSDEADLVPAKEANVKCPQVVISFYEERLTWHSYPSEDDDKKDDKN
Chain of Thyrotropin receptor (Homo sapiens) (P16473 whole entry, looked up): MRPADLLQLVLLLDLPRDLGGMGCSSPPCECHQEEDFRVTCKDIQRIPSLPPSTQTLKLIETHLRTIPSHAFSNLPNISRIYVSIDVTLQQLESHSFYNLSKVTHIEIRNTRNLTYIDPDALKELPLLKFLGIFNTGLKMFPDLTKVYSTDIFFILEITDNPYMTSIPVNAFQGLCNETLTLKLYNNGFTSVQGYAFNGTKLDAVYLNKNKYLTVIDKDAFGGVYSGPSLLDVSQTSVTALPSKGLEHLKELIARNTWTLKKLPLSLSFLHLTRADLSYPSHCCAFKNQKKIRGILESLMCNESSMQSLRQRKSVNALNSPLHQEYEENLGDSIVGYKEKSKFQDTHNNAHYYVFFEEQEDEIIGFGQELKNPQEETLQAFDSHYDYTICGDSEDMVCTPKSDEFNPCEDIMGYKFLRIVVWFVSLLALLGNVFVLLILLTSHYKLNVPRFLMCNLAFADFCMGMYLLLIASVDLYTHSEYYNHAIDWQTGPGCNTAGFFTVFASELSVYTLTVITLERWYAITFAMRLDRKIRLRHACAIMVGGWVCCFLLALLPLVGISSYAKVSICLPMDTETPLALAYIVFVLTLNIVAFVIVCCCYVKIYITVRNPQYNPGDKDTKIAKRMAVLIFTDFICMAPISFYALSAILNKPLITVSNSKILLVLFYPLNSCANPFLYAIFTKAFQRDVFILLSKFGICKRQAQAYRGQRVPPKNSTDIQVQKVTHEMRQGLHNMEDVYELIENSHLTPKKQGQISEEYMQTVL
Chain of Methanococcus maripaludis chaperonin (MmCpn) (Q6LX38 1-543): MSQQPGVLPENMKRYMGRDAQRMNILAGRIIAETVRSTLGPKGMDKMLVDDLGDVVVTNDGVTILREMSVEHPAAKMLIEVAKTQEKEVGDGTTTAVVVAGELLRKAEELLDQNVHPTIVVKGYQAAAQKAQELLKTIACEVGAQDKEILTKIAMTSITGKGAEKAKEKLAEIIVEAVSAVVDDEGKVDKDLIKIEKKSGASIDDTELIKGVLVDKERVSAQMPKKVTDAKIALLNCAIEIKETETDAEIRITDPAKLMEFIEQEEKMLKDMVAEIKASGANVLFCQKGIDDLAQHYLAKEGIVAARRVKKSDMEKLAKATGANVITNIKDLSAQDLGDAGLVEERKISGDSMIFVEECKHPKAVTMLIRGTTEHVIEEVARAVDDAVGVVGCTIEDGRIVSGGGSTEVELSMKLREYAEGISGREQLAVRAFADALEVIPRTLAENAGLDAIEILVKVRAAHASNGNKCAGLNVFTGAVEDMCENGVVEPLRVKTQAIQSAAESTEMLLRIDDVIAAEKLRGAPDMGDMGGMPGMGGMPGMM
Chain of Thioredoxin reductase 1, cytoplasmic (Rattus norvegicus) (O89049 whole entry, looked up): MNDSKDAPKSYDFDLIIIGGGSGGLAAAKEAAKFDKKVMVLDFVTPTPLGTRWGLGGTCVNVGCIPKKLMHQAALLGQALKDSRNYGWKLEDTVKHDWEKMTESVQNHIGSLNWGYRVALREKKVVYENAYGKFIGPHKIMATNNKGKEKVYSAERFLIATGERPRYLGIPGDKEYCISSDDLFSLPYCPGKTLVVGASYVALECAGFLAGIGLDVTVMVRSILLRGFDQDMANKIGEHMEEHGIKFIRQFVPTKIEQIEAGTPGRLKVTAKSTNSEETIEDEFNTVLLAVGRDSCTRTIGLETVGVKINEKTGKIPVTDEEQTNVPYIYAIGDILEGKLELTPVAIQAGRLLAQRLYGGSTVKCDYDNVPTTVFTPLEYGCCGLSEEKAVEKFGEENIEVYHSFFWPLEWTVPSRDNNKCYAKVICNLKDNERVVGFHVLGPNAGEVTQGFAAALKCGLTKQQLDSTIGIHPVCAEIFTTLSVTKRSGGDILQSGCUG
Chain of Flap endonuclease 1 (Homo sapiens) (P39748 whole entry, looked up): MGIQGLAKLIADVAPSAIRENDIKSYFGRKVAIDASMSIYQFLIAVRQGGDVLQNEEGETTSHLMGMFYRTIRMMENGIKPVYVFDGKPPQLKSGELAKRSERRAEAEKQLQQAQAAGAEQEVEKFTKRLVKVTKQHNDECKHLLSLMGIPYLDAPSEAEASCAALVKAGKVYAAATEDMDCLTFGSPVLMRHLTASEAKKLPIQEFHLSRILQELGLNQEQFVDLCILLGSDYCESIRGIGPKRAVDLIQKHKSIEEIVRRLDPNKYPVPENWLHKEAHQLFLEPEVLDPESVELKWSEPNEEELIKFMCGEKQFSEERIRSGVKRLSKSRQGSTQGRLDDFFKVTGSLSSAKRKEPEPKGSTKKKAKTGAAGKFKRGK
Chain of Beta-2 adrenergic receptor (Homo sapiens) (P07550 whole entry, looked up): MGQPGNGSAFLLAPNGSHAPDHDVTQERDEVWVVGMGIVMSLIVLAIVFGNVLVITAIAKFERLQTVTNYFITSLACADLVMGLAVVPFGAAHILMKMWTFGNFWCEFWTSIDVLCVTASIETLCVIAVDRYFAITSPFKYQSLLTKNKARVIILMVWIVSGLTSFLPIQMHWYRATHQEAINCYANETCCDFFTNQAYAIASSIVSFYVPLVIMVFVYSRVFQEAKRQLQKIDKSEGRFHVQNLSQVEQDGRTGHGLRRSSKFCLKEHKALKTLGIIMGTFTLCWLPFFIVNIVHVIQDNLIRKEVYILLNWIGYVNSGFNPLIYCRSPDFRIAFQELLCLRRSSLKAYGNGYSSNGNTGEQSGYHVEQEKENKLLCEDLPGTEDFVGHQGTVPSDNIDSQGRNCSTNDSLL
Chain of Transient receptor potential cation channel subfamily V member 1 (Homo sapiens) (Q8NER1 whole entry, looked up): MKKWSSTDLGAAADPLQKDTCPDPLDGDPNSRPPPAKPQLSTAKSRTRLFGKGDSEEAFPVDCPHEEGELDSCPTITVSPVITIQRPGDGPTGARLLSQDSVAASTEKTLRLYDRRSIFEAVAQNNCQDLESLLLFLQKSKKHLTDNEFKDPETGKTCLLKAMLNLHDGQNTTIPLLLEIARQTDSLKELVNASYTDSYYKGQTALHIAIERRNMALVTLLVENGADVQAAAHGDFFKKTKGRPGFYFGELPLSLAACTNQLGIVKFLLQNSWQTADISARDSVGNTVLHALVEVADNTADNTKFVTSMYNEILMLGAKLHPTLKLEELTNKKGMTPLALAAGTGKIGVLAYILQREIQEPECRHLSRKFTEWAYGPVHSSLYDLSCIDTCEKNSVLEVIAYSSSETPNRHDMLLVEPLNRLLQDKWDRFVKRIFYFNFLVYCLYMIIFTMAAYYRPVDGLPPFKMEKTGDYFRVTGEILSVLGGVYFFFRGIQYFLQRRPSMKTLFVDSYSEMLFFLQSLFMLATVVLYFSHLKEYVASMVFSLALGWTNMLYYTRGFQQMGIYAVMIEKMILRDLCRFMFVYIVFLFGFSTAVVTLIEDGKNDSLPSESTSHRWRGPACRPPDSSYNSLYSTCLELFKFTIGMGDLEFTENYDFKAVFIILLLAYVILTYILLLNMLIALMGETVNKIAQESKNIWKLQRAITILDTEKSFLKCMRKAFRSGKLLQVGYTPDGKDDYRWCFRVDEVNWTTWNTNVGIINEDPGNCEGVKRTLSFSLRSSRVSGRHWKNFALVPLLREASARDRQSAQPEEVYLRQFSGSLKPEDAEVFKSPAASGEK
Chain of Thyrotropin-releasing hormone receptor (Homo sapiens) (P34981 whole entry, looked up): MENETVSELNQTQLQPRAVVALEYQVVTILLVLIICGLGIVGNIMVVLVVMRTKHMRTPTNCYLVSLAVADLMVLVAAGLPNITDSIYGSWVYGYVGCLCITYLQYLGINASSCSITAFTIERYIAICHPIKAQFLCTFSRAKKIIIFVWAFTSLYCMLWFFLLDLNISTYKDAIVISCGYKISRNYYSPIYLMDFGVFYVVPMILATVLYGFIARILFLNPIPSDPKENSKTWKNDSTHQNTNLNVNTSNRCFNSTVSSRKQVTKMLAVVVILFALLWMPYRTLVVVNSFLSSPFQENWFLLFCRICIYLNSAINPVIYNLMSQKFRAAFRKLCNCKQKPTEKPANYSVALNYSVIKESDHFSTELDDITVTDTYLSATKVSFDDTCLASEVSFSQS
Chain of D(1A) dopamine receptor (Homo sapiens) (P21728 whole entry, looked up): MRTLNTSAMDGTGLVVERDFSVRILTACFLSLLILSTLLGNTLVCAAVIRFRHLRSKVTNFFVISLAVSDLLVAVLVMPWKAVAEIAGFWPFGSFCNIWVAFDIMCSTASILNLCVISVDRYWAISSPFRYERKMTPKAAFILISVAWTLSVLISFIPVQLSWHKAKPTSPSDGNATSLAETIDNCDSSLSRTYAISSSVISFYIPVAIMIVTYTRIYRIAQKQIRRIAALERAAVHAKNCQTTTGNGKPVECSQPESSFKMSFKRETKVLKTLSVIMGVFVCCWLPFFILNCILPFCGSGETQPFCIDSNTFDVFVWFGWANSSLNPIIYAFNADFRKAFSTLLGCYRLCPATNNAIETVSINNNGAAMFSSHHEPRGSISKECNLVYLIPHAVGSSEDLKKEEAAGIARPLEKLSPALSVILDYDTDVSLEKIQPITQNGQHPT
Chain of ATP-dependent 6-phosphofructokinase (Trypanosoma brucei brucei) (O15648 whole entry, looked up): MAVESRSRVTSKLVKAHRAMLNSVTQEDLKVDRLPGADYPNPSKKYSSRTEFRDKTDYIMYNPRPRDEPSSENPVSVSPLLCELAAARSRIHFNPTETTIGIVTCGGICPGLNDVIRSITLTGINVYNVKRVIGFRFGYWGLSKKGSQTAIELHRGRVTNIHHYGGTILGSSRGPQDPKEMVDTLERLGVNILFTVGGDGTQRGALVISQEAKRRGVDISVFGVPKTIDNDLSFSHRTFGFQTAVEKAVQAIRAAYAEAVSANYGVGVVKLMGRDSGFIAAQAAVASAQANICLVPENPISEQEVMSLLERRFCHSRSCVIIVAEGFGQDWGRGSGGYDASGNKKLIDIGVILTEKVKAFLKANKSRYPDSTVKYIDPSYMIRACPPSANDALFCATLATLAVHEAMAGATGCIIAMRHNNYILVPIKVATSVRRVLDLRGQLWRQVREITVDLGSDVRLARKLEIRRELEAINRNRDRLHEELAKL

Compound | outcome [1] | outcome [2] | Potency [3] | Potency [4] | Potency [5] | Potency [6] | outcome [7] | outcome [8] | Potency [9] | Potency [10] | Potency [11] | Potency [12] | activation [13] | Potency [14] | outcome [15] | Potency [16] | Potency [17] | outcome [18]
NCCNS(=O)(=O)c1cccc2c(Cl)cccc12 | inactive | inactive | inactive | inactive | inactive | inactive | inactive | inactive | inactive | inactive | inactive | inactive | 2.62% | – | – | – | – | –
Cc1ccccc1/C=C/C1=NCCN1 | inactive | inactive | inactive | inactive | inactive | inactive | inactive | inactive | inactive | inactive | 12.6 µM (active) | inactive | 0.5% | inactive | inactive | inactive | – | –
CCCOC(=O)c1c(-c2ccccc2)nc(CC)c(C(=O)SCC)c1CCC | inactive | – | inactive | inactive | inactive | inactive | inactive | inactive | inactive | 2.91 µM (active) | – | inactive | 1.31% | – | inactive | inactive | 14.7 µM (active) | –
Nc1nc2[nH]c(=O)cnc2c(=O)[nH]1 | inactive | – | – | inactive | inactive | – | inactive | inactive | inactive | inactive | inactive | inactive | 0.312% | inactive | inactive | inactive | inactive | –
C[C@@]1(C2CCCC2)Cc2cc(OCC(=O)O)c(Cl)c(Cl)c2C1=O | inactive | inactive | inactive | inactive | inactive | inactive | inactive | inactive | inactive | inactive | inactive | inactive | 1.25% | inactive | inactive | – | – | –
Oc1cc2c(cc1O)C(c1ccccc1)CNCC2 (stereo unspecified) | inactive | – | inactive | inactive | inactive | – | inactive | inactive | inactive | – | – | inactive | 0.938% | inactive | inactive | inactive | inactive | –
Cc1cccc(C(=O)NCN2CCN(c3ccccc3C#N)CC2)c1 | inactive | – | – | inactive | inactive | inactive | inactive | inactive | inactive | inactive | – | inactive | 0.562% | inactive | inactive | – | inactive | –
COc1ccccc1N1CCN(CCCNc2c(C)c(=O)n(C)c(=O)n2C)CC1 | inactive | inactive | inactive | inactive | inactive | – | inactive | inactive | inactive | inactive | inactive | inactive | 0.0625% | – | inactive | inactive | 14.7 µM (active) | –
NC(=Nc1ccccc1)NC(=O)c1nc(Cl)c(N)nc1N | inactive | inactive | inactive | inactive | inactive | inactive | inactive | inactive | inactive | inactive | 12.6 µM (active) | – | 0.312% | – | inactive | – | – | –
O=c1cc(O)cc(/C=C/c2ccc(O)c(O)c2)o1 | inactive | inactive | inactive | – | 5.32 µM (active) | – | inactive | inactive | – | inactive | inactive | inactive | -0.438% | inactive | inactive | inactive | – | –
OC[C@H]1O[C@H](n2cnc3c(N[C@H]4CCC[C@@H]4O)ncnc32)[C@H](O)[C@@H]1O | inactive | inactive | inactive | inactive | inactive | inactive | inactive | – | inactive | inactive | inactive | – | – | – | – | – | – | –
CCCCCCCC/C=C\CCCCCCCC(=O)NCCc1ccc(O)c(O)c1 | inactive | – | – | inactive | inactive | – | inactive | inactive | inactive | 4.61 µM (active) | inactive | – | 1.94% | 13.1 µM (active) | – | – | 14.7 µM (active) | –
CN1C2CCC1CC(OC(c1ccccc1)c1ccccc1)C2 (stereo unspecified) | inactive | inactive | inactive | inactive | inactive | inactive | inactive | inactive | inactive | inactive | inactive | inactive | – | – | – | inactive | 8.28 µM (active) | inactive
CN(CC[C@@H](Oc1ccc(C(F)(F)F)cc1)c1ccccc1)CC(=O)O | inactive | inactive | inactive | inactive | inactive | inactive | inactive | – | inactive | inactive | inactive | inactive | – | – | – | – | – | –

From PubChem BioAssay (NCATS)
